Bioassay records: PubChem, National Center for Advancing Translational Sciences (NCATS)
The list is not random: actives were taken first. Their share in the collection is about 19%.
TDP1 cell CPT: growth inhibition of DT40 Tdp1-/-;hTDP1 cells with camptothecin (screen for TDP1 inhibitors); chicken DT40 Tdp1-/-;hTDP1 cells + 20 nM CPT, ATP luminescence, 48 h; Potency, µM (series often up to 46.2 µM), inactives show top-dose activity change, negative = growth inhibition, usual class: inhibitors; actives 12% (n = 420,000); AID 686979; also: potency is read from the fitted curve at half-maximal effect; % is scaled to controls: 0 for no effect and ±100 for the full control effect; nearly all actives have a fitted effect of over 55% in size
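Chicken DT40 Tdp1-/- cells stably complemented with human TDP1 were seeded at 400 cells/well in medium containing 20 nM camptothecin, exposed to pin-transferred compounds, and grown at 37 °C for at least 48 hr. Viability was read as ATP luminescence.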
TGFb SMAD3 inh: TGF-b pathway inhibition | actives 1.2% (n = 410,000) | HepG2 CAGA-GFP TGF-b/SMAD3 reporter, GFP fluorescence, 18 h; TGF-beta stimulated, 500 pg/mL final | AID 588855 | Potency, µM (top dose mostly 46.1 µM), for the others: at the top dose activity, negative = inhibition, most hits filed as inhibitors; also: potency is read from the fitted curve at half-maximal effect; % is scaled to controls: 0 for no effect and ±100 for the full control effect; nearly all actives have a fitted effect of over 65% in size
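HEPG2 CAGA-GFP cells (1000/well, DMEM with 1% FBS) were pre-incubated 2 h at 37 degrees C, given compound by pin tool, then stimulated with TGF-beta at 500 pg/mL final for 18 h before per-cell GFP fluorescence imaging.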
HepG2 tox: HepG2 cytotoxicity, counter-screen for TGF-b inhibitors; HepG2 CAGA-GFP viability, ATP luminescence, 18 h; Potency, µM (titrated, usually from 46.1 µM), without a hit: top-dose activity change, negative = cytotoxicity, actives largely listed as cytotoxic; actives 0.76% (n = 410,000); AID 588856; also: potency is read from the fitted curve at half-maximal effect
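CellTiter-Glo luminescence gave cytotoxicity after 18 hours at 37 degrees C. The cells were HepG2 CAGA-GFP in 1% FBS DMEM, stimulated with 500 pg/mL TGF-beta after compound addition. %Activity was normalised to no-cell wells (complete cell-killing) and DMSO (no toxicity), and curves were fitted and classified.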
TDP1 cell noCPT: qHTS for Inhibitors of human tyrosyl-DNA phosphodiesterase 1 (TDP1): qHTS in cells in absence of CPT. DT40 Tdp1-/- hTDP1 cells, no CPT, ATP luminescence, 48 h. Potency, µM (highest dose often 46.2 µM), inactives show at the top dose activity change, negative = growth inhibition, most hits filed as inhibitors. actives 15% (n = 420,000); also: potency is read from the fitted curve at half-maximal effect; % is scaled to controls: 0 for no effect and ±100 for the full control effect; nearly all actives have a fitted effect of over 55% in size
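Chicken DT40 Tdp1-/- cells complemented with human TDP1, screened without camptothecin (DMSO vehicle only), 400 cells/well. Compounds pin-transferred, cells incubated at 37 °C for at least 48 hr. Growth read as ATP-dependent luminescence (CellTiter-Glo, 30 min at RT).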
IL1B secr inh: inflammasome signaling inhibition, IL-1 beta readout | THP-1 LPS/ATP IL-1B secretion, AlphaLISA, 16 h; hits give low values | activity change, % at 57.5 µM | actives 4.7% (n = 360,000) | AID 743279; in the data active = activity change below about -50%; inconclusive = mostly about -30% to -49%; also: % is scaled to controls: 0 for no effect and ±100 for the full control effect
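Secreted IL-1B measured by AlphaLISA bead assay after 16 h compound exposure of THP-1 cells; compounds (final up to 57.5 uM) added 1 h before LPS (250 ng/mL) and ATP (1.25 mM) stimulation; lower signal means less secretion.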
TDP1 inh: inhibitors of human tyrosyl-DNA phosphodiesterase TDP1; actives 0.28% (n = 350,000); recombinant TDP1, AlphaScreen DNA substrate cleavage; Q9NUW8; Potency, µM (highest dose often 130 µM), for the others: at the highest dose activity change, negative = inhibition, actives largely listed as inhibitors; AID 485290; also: potency is read from the fitted curve at half-maximal effect; % is scaled to controls: 0 for no effect and ±100 for the full control effect; nearly all actives have a fitted effect of over 40% in size
Target sequence (Q9NUW8 whole entry, looked up): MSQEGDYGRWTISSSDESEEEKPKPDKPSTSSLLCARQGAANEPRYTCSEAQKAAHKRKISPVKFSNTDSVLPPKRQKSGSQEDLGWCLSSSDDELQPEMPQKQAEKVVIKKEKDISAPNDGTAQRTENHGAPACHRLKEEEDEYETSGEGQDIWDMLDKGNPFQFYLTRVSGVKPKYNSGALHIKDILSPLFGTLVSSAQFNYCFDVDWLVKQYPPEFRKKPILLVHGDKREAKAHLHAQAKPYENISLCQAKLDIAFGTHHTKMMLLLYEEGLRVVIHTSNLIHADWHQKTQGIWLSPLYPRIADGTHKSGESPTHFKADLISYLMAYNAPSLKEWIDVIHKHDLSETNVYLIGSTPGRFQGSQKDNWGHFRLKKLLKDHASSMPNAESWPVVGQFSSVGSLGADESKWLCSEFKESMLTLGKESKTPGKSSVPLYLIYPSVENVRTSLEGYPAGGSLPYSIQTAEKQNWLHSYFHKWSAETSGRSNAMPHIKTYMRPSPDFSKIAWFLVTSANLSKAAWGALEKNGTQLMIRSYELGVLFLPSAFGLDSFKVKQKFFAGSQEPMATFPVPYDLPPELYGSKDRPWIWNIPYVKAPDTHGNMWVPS
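Enzyme-compound mixtures sat 15 min at room temperature, followed by a 5 min reaction with 15 nM final substrate and 10 min with AlphaScreen beads. Recombinant human Tdp1 was used at 1 nM final.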
Starred values were filed as active, the others as inactive; [ ] = dose if it differs, or a comment. Unless noted, calls follow the shape of the dose curve; as a rule, active = well fitted curve in the direction sought with a large enough effect; inconclusive = small, poorly fitted or top-dose-only effect, or another doubt; inactive = no such curve, though single readings can be large; an effect the other way counts as inactive or inconclusive.

`COc1cc(C(=O)Nc2cccc(-c3nc4cc(C)ccc4o3)c2)cc(OC)c1OC` gave TDP1 cell CPT 23.1µM*, TGFb SMAD3 inh 0.0%, HepG2 tox 1.8%, TDP1 cell noCPT inconclusive, IL1B secr inh -5.1 and TDP1 inh 7.9%.
For CC(Sc1nc(C(C)(C)C)cc(-c2ccccc2)c1C#N)C(=O)Nc1ccccc1 (centres undefined) the results were TDP1 cell CPT inconclusive, TGFb SMAD3 inh inconclusive, HepG2 tox -25.8%, TDP1 cell noCPT 29.1µM*, IL1B secr inh 22.6 and TDP1 inh 2.7%.
For c1ccc(Cc2c(C3CCCCC3)nc3c4ccccc4ccn23)cc1 the results were TDP1 cell CPT inconclusive, TDP1 cell noCPT 11.6µM* and IL1B secr inh 25.5.
CCCC1=C(C(=O)OCC)C(/C=C/c2ccccc2)n2ncnc2N1 (centres undefined) was read as TDP1 cell CPT 15.8µM*, TGFb SMAD3 inh -5.6%, HepG2 tox -1.9%, TDP1 cell noCPT 12.6µM*, IL1B secr inh 4.4 and TDP1 inh -0.5%.
Screening COC(=O)c1ccc(/C=C/c2c(-c3ccc(OC)cc3)oc3ccccc23)cc1 returned TDP1 cell CPT 18.4µM*, TGFb SMAD3 inh 1.3%, HepG2 tox 1.5%, TDP1 cell noCPT 18.4µM* and IL1B secr inh -6.0.
Cc1cc(F)ccc1S(=O)(=O)N(C(=O)c1ccncc1)c1ccc(OC(=O)c2ccncc2)cc1 was read as TDP1 cell CPT 23.1µM*, TGFb SMAD3 inh -3.2%, HepG2 tox -11.3%, TDP1 cell noCPT 14.6µM*, IL1B secr inh -27.0 and TDP1 inh 0.0%.
`CCCNC(=O)C1CCN(S(=O)(=O)c2cccs2)CC1` gave TDP1 cell CPT 7.3%, TGFb SMAD3 inh -2.8%, HepG2 tox 5.3%, TDP1 cell noCPT 8.7%, IL1B secr inh 3.5 and TDP1 inh 0.0%.
CC1CCC(NC(=O)C(Cc2ccccc2)n2cccc2)CC1 (centres undefined) was read as TDP1 cell CPT inconclusive, TGFb SMAD3 inh -14.9%, HepG2 tox -15.8%, TDP1 cell noCPT inconclusive, IL1B secr inh -26.4 and TDP1 inh 5.2%.
For O=C(Nc1cnn(Cc2ccc(Cl)cc2)c1)c1ccc([N+](=O)[O-])cc1 the results were TDP1 cell CPT inconclusive, TGFb SMAD3 inh -3.0%, HepG2 tox -10.7%, TDP1 cell noCPT inconclusive, IL1B secr inh inconclusive and TDP1 inh 7.0%.
For Cc1ccccc1NC(=S)NC(C)CCc1ccccc1 (centres undefined) the results were TDP1 cell CPT inconclusive, TGFb SMAD3 inh 22.1%, HepG2 tox -16.3%, TDP1 cell noCPT 20.6µM*, IL1B secr inh -5.8 and TDP1 inh 2.7%.
`CCCOC(=O)N1CCN(/[N+]([O-])=N/Oc2ccc([N+](=O)[O-])cc2[N+](=O)[O-])CC1` gave TGFb SMAD3 inh 7.08µM*, HepG2 tox -97.1% and TDP1 inh 11.5%.
Cc1ccc2nc(C3CCN(S(=O)(=O)c4ccc5ccccc5c4)CC3)[nH]c2c1 was read as TDP1 cell CPT inconclusive, TGFb SMAD3 inh inconclusive, HepG2 tox -20.4%, TDP1 cell noCPT inconclusive, IL1B secr inh -69.3* and TDP1 inh 7.1%.
Cc1ccccc1NC(=S)N(Cc1cccs1)C1CCCCC1 was read as TDP1 cell CPT -28.8%, TGFb SMAD3 inh -17.4%, HepG2 tox -13.6%, TDP1 cell noCPT 9.2µM*, IL1B secr inh -2.9 and TDP1 inh 0.0%.
Screening CCCCCCNC(=O)c1cn(CC)c2cc(N3CCN(C)CC3)c(F)cc2c1=O returned TDP1 cell CPT 20.6µM*, TGFb SMAD3 inh inconclusive, HepG2 tox 12.6µM*, TDP1 cell noCPT 25.9µM* and IL1B secr inh -55.0*.
`CC(C)c1nn2c(=O)cc(COC(=O)c3cccs3)nc2s1` gave TDP1 cell CPT 2.2%, TGFb SMAD3 inh inconclusive, HepG2 tox -4.4%, TDP1 cell noCPT 4.0% and TDP1 inh 4.5%.
O=C(NNC(=O)c1cccs1)c1cccc(F)c1 was read as TDP1 cell CPT 3.0%, TGFb SMAD3 inh -2.7%, HepG2 tox -2.4%, TDP1 cell noCPT -3.9%, IL1B secr inh -8.5 and TDP1 inh 0.5%.
For COc1cccc(-c2cc(NC=O)c3ncc(-c4cccc(C(=O)NCCN(C)C)c4)n3c2)c1 the results were TDP1 cell CPT inconclusive, TGFb SMAD3 inh inconclusive, HepG2 tox -39.5%, TDP1 cell noCPT inconclusive and IL1B secr inh -13.5.
`CCC(c1nnnn1-c1c(C)cccc1C)N1CCN(c2cccc(C(F)(F)F)n2)CC1` (centres undefined) gave TDP1 cell CPT inconclusive, TDP1 cell noCPT 14.6µM* and IL1B secr inh 70.6.
`COc1ccc2[nH]c3c(c2c1)CCN1C(=O)N([C@@H](C)C(=O)NC2CCCC2)C(=O)[C@]31C` gave TDP1 cell CPT 11.6µM*, TGFb SMAD3 inh -3.0%, HepG2 tox -0.3%, TDP1 cell noCPT inconclusive and IL1B secr inh -7.7.
For O=C(Nc1cccc(C(F)(F)F)c1)C1CCN(S(=O)(=O)c2ccc(N3CCCC3=O)cc2)CC1 the results were TDP1 cell CPT 2.59µM*, TGFb SMAD3 inh inconclusive, HepG2 tox -14.7%, TDP1 cell noCPT 2.06µM*, IL1B secr inh -19.1 and TDP1 inh 2.4%.
Screening CCOc1cccc(-c2c(C(=O)N/N=C/c3sccc3C)nnn2-c2nonc2N)c1 returned TDP1 cell CPT -29.6%, TGFb SMAD3 inh 10µM*, HepG2 tox 4.47µM*, TDP1 cell noCPT inconclusive, IL1B secr inh inconclusive and TDP1 inh 2.5%.
Screening CC(C)(C)NC(=O)COC(=O)c1ccccc1OCC(=O)Nc1ccc(Br)cc1 returned TDP1 cell CPT -3.2%, TGFb SMAD3 inh -15.6%, HepG2 tox -25.1%, TDP1 cell noCPT -26.8%, IL1B secr inh 2.8 and TDP1 inh 2.7%.
CC(C)c1ccc(Cn2cnc3c(cnn3C(C)(C)C)c2=O)cc1 was read as TGFb SMAD3 inh -7.8% and HepG2 tox -12.6%.
For Cc1cccn2c(=O)cc(COc3ccc(NC(=O)COc4ccc(F)cc4)cc3)nc12 the results were TDP1 cell CPT inconclusive, TGFb SMAD3 inh 18.4%, HepG2 tox 7.8%, TDP1 cell noCPT -20.6% and TDP1 inh 10.8%.
`Cc1ccc(S(=O)(=O)Nc2cccc3ccc(C)nc23)cc1` gave TDP1 inh 15.6%.
